This is a sample that favours compounds with a hit; in the whole collection about 4% have one here.
TROY NFkB inh: TROY signaling inhibition; Q293 LMP1-TROYcd NF-kB luciferase reporter, 4 h; inhibition, % at 10 µM; 360,000 tested, 0.98% active;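 active = compounds whose plate-normalised and pattern-corrected inhibition of the luciferase reporter signal at the single screening dose is 50% or more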
HIF-2a inh: blocks HIF-2a reporter activity | 360,000 tested, 0.72% active | inhibition, % at 18.8 µM | 786-0 RCC cells HIF-2a reporter, luciferase luminescence, overnight | AID 624352;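 active = inhibition of the luminescence signal of 40% or more relative to plate controls, in a single-dose primary screen at 18.75 µM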
Peg3 prom inh: Peg3 promoter activity inhibition; inhibition, % at 20 µM; HeLa PEG-Prom luciferase reporter, luminescence, overnight; AID 588405; 360,000 tested, 1.7% active;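 active = inhibition of at least 50% at 20 µM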
CF NFkB block: inhibitors of cystic fibrosis induced NF-kB | KKLEB NF-kB-GFP reporter, PAF-induced, GFP fluorescence overnight | inhibition, % at 5 µM | 360,000 tested, 0.86% active | AID 588850;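 active = at least 50% inhibition at 5 µM, scaled per plate between neutral and stimulator controls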;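 note: PAF is a Pseudomonas aeruginosa culture filtrate used as stimulus; plate controls were PAF-stimulated DMSO wells for no effect and unstimulated DMSO wells for full effect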
KKLEB cytotox: reduces viability of KKLEB cystic fibrosis airway cells | 360,000 tested, 0.36% active | activity change (cytotoxicity), % at 5 µM | KKLEB CF airway cells viability, ATPlite luminescence, overnight; hits give low values; cells stimulated with P. aeruginosa culture filtrate;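 active = corrected activity change at or below -50% at 5 µM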
TWEAK-Fn14 inh: blocks TWEAK-Fn14 interaction in a reporter cell assay; TWEAK-stimulated Fn14 reporter cells, luciferase luminescence, 8 h; inhibition, % at 10 µM; 360,000 tested, 2% active; in the data active = inhibition above about 50%
The depositor's hits bear a star; / = no result given.

SMILES	TROY NFkB inh	HIF-2a inh	Peg3 prom inh	CF NFkB block	KKLEB cytotox	TWEAK-Fn14 inh
COc1ccc(NC(=O)CC2C(=O)N(Cc3ccccc3)C(=S)N2CCN2CCOCC2)cc1 (centres undefined)	-14	2	1	-19	-7	37
COc1cccc(-n2c(N)c(C(=O)Nc3c(C)n(C)n(-c4ccccc4)c3=O)c3nc4ccccc4nc32)c1	-18	8	60*	19	-27	36
CCN(CC)c1ccc(C(=O)NC(=S)Nc2cc(S(=O)(=O)N3CCOCC3)ccc2-n2cncn2)cc1	4	18	8	31	-71*	0
COc1ccc(S(=O)(=O)N2CCOCC2)cc1NC(=O)C1CCN(S(=O)(=O)c2ccc(Cl)cc2)CC1	3	13	-3	13	-3	-1
Oc1c(N=Nc2ccc(F)cc2)ccc2ccccc12	38	-135	-177	3	-23	54*
COc1ccc(NC(=O)c2nc3ccccc3s2)cc1	38	-56	-86	-14	-8	61*
CC(=O)OCC(=O)C1(O)CCC2C3CCC4=CC(=O)C=CC4(C)C3(F)C(O)CC21C (centres undefined)	37	17	-12	73*	18	-6
COc1ccc2nc(NC(=O)c3ccc(NC(=O)C4CCCO4)cc3)sc2c1 (centres undefined)	9	-196	-76	-20	20	8
S=C(Nc1ccc(Br)cc1Cl)N1CCCC1	-41	-241	-165	7	3	-24
COc1ccccc1NC(=O)Nc1nc(CC(=O)NCc2c(F)cccc2F)cs1	-5	-28	21	-11	-8	11
COc1cccc(NC(=S)Nc2ccc(Br)cc2Cl)c1	-38	-157	-51	-1	3	6
CC(Oc1ccccc1C(N)=O)C(=O)Nc1ccc(S(=O)(=O)N2CCCC2)cc1 (centres undefined)	3	3	-12	9	-7	4
O=C(COC(=O)c1cc(S(=O)(=O)N2CCCCC2)ccc1N1CCOCC1)c1ccc(F)cc1	-23	6	26	-14	-3	-10
CC(=O)Nc1cc(-c2ccc(N3CCN(C)CC3)cc2)cn2c(-c3ccc(F)c(Cl)c3)cnc12	23	-10	75*	3	-15	-20
CC(C)(C)n1nnnc1C(c1ccccc1)N1CCN(c2ncccn2)CC1 (centres undefined)	-1	6	/	/	/	3
CC(C)C[C@@H]1COc2cccc(N3CCN(Cc4ccccc4F)CC3)c2S(=O)(=O)N1	19	16	/	/	/	5
COCCN(Cc1ccccc1)C(=O)c1cc(-c2ccc(OC)c(OC)c2)nc2ccccc12	-5	5	52*	5	-2	-24
CC(=O)Nc1cccc(Oc2ccc3c(c2)C(=O)N(CCC(=O)O)C3=O)c1	/	-6	-3	-13	-2	88*
Cc1cc(C(=O)COC(=O)c2ccc(O)cc2O)c(C)n1-c1ccccc1	83*	-152	-149	14	21	77*
COc1ccc(OCC(=O)N(Cc2ccc(C)o2)C2CCS(=O)(=O)C2)cc1 (centres undefined)	-8	3	-1	20	-15	-1
CN(C)CCNC(=O)COc1ccc(C23CC4CC(CC(C4)C2)C3)cc1	5	8	97*	26	-32	-18
CCOC(=O)C1=C(N)Oc2cc(C)[nH]c(=O)c2C1c1ccncc1 (centres undefined)	/	26	17	-1	4	76*
Cc1ccccc1COc1cccc(/C=N/NC(=O)c2nnn(-c3nonc3N)c2C)c1	-6	-9	74*	32	-13	-30
CCCN(C)C1CN(Cc2cn(Cc3ccccc3)nn2)S(=O)(=O)C1 (centres undefined)	18	-10	/	/	/	13
CC1CCN(C(=O)c2cc3c(ccc4ccccc43)o2)CC1	41	-53	-140	-26	-11	61*
COc1ccccc1-c1nc(-c2ccccn2)no1	66*	43*	47	-27	-29	96*
Cc1ccc2nc(N(CCCN(C)C)C(=O)c3ccc(S(=O)(=O)N(C)C)cc3)sc2c1	-11	16	7	3	-4	4
COc1ccc(OCCN2CCC(C(=O)NC(c3ccc(F)cc3)c3ncccc3C)CC2)cc1 (centres undefined)	-4	-5	-10	-1	-2	18
CCN=C1NN=C(c2cc(C)n(CCc3ccccc3)c2C)CS1	5	-14	-32	4	-15	14

Compound activity (PubChem)
